Compound activity deposited in PubChem by Broad Institute.
HIF act – HIF pathway transcriptional activation | activation, % at 7.5 µM (by protocol) | actives 0.32% (n = 300,000) | U2OS HRE-luciferase reporter, luminescence; normalized: DMSO 0%, desferrioxamine 100%;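 active means mean activation of at least 10% of the iron chelator positive control signal, with at least half of replicates also reaching 10%; inconclusive means mean and replicate majority disagree about reaching 10%; inactive means mean and most replicates under 10%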
AI-2 QS mod – modulators of Vibrio harveyi AI-2 quorum sensing system | Vibrio harveyi JMH597 AI-2 luminescence/OD600 ratio, 9 h; hits give low values; strain lacks LuxN and CqsS sensors; 0 = neutral-control median | activity change, % at 7.5 µM | actives 0.4% (n = 300,000) | AID 2094; in the data active means activity change below about -75%, passing the limit was not always enough; inconclusive means no clear call, values can overlap the other calls;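 further: luminescence divided by OD600 gain over 9 h not by final OD600 alone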
Rce1 inhib – yeast Ras-converting enzyme inhibition; calls only; AID 2563; yeast membranes, quenched prenylated peptide cleavage fluorescence; actives 0.27% (n = 290,000); Q03530;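 active means fall in fluorescence gain of 50% or more versus controls, with final raw signal at or below 3038400; inconclusive means same 50% fall but final raw signal above 3038400; inactive means fall in fluorescence gain under 50%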;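 further: plate controls were neutral control wells for no effect and wells lacking membranes for full effect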
Target sequence (Q03530 whole entry, looked up): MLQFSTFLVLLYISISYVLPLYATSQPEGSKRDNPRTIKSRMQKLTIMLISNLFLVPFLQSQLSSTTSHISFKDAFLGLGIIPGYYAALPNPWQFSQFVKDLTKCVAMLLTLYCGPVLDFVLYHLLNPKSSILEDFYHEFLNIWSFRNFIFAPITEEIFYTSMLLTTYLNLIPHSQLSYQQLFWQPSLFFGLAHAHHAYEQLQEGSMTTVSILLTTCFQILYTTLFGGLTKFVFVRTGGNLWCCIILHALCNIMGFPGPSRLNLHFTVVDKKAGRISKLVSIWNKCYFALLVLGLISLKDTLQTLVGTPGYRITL
C2C12 statin – suppressors of simvastatin-induced myotoxicity in C2C12 myotubes; rescue of ATP level, % at 7.49 µM; ATP luminescence, 48 h; scaled: DMSO 0, geranylgeraniol control 100; AID 602340; actives 0.78% (n = 330,000);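 active means mean ATP rescue above about 67%, or every replicate alone reaching that limit, limit read from the data, passing the limit was not always enough; inconclusive means no clear call, values can overlap the other calls; inactive means mean under the limit and some replicate under it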;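 further: myotubes were challenged with 10 µM simvastatin during compound exposure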
PGC1a acetyl inh – lowers PGC1a acetylation signal in U2OS cells | AID 651687 | AlphaScreen anti-acetyl-lysine; with virally co-expressed GCN5 acetyltransferase | inhibition, % at 15.6 µM | actives 0.17% (n = 350,000);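 active means every replicate shows inhibition of at least 40%; inconclusive means mean inhibition at least 40% but some replicate below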;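 further: 0% = neutral control wells and 100% = positive control wells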
Active calls of the source: *; i = inactive; ? = inconclusive; / = no result given; + = active, no number. This is a sample that favours compounds with a hit; in the whole collection about 1.3% have one here.

SMILES	HIF act	AI-2 QS mod	Rce1 inhib	C2C12 statin	PGC1a acetyl inh
CCCC(=O)Nc1ccc2c(c1)C(=O)N(C)C[C@H](OC)[C@@H](C)CN(C(=O)C1CCCC1)[C@H](C)CO2	/	/	/	-3.7	-3.5
CC1CCCN(C(=O)c2sc3cc([N+](=O)[O-])ccc3c2Cl)C1 (configuration not stated)	0.0	35.1	i	65.8*	-8.7
CCCC(c1nnnn1C1CCCC1)N1CCN(c2ccccc2F)CC1 (configuration not stated)	/	/	/	12.3	-14.7
Cc1cc(C(=O)OCC(=O)Nc2cccc(S(N)(=O)=O)c2)c(C)o1	/	/	/	1.4	/
O=C(O)c1cc(NC(=O)c2ccccc2F)cc(NC(=O)c2ccccc2F)c1	0.2	/	/	5.5	9.1
Nn1c(SCc2ccccc2)nnc1-c1ccccn1	1.4	-35.1	i	2.9	2.9
CCn1nc(C)cc1C(=O)NC1CC(C)(C)Cc2c1cnn2-c1cccc(F)c1 (configuration not stated)	0.0	-1.4	+	-5.6	/
COCC(=O)Nc1ccc2c(c1)C(=O)N(C)C[C@@H](OC)[C@@H](C)CN[C@@H](C)CO2	/	/	/	-2.3	-2.9
CO[C@@H]1CN(C)C(=O)c2ccc(NC(=O)c3ccccc3F)cc2OC[C@H](C)N(CC2CCOCC2)C[C@H]1C	/	/	/	-3.5	-1.1
COc1cc(NC(=O)c2ccco2)c(C(=O)OCC(=O)Nc2ncc(Cl)cc2Cl)cc1OC	-0.1	-7.6	i	/	-2.2
C/C(=C\C(=O)OCCCCCCCCC(=O)O)C[C@@H]1OC[C@H](C[C@@H]2O[C@H]2[C@@H](C)[C@H](C)O)[C@@H](O)[C@H]1O	4.4	-172.6*	i	-6.4	15.2
Fc1cccc(CN2CCN3CCCC3C2C2CCCCC2)c1 (configuration not stated)	0.1	10.6	i	129.0*	-1.7
COc1ccc(S(=O)(=O)N(CCCN2CCOCC2)Cc2ccc(OC)c(OC)c2)cc1	0.2	19.1	i	94.2*	6.9
O=C(OCC(=O)N1CCN(c2ccccc2)CC1)c1ccc(Cl)cc1[N+](=O)[O-]	0.0	-67.0	i	2.8	-37.8
O=C(CC1CC1)N[C@@H]1CC[C@@H](CCNS(=O)(=O)c2ccc(Cl)cc2)O[C@@H]1CO	/	/	/	5.5	55.8*
C[C@@H]1CN([C@H](C)CO)S(=O)(=O)c2ccc(C#Cc3ccncc3)cc2O[C@H]1CN(C)C(=O)C1CCCCC1	/	/	/	-54.4	-21.1
C[C@H](CO)N1C[C@H](C)[C@H](CN(C)S(=O)(=O)c2ccc(C#N)cc2)Oc2ncc(C#Cc3cccc(F)c3)cc2C1=O	/	/	/	21.9	1.9
C[C@@H]1CCCCO[C@H](CN(C)C(=O)Cc2ccccc2)[C@H](C)CN([C@H](C)CO)C(=O)c2cc(NC(=O)c3ccncc3)ccc2O1	/	/	/	/	8.4
CCCNC(=O)C[C@@H]1CC[C@@H]2[C@H](COC[C@H](O)CN2C(=O)C2CCOCC2)O1	/	/	/	-21.5	3.9
CCCn1c(SCC(=O)c2ccc(OC)c(OC)c2)nc2c1c(=O)n(C)c(=O)n2C	0.0	-6.1	i	130.5*	-1.9
Nc1nonc1-n1nnc(C(=O)N/N=C/c2cccc(Cl)c2)c1CSc1ccccc1	-0.5	9.2	/	/	14.7
CNC(=O)COC(=O)c1nc(-n2nc(C)cc2C)ccc1Cl	-0.4	5.3	i	80.0*	-30.5
CCN(CC)c1ccc(C(=S)N2CCN(c3ccccc3)CC2)cc1	0.6	16.2	i	79.8*	-6.9
Cc1noc(C)c1NC(=O)Nc1ccc2c(c1)C(=O)N([C@H](C)CO)C[C@@H](C)[C@H](CN(C)Cc1ccc(C(=O)Nc3ccccc3N)cc1)O2	/	/	/	/	-12.1
COC(C/C=C/C(=O)[C@H](C)OCc1ccccc1)OC	2.8	4.7	+	-2.4	/
SMILES	HIF act	AI-2 QS mod	Rce1 inhib	C2C12 statin	PGC1a acetyl inh
O=C(/C=C/c1ccccc1)NNC(=O)C1CC1	-0.4	-4.5	i	-17.3	-6.1
COc1ccc(-c2cc3ccccc3n2CC(O)CN2CCCCC2)cc1 (configuration not stated)	0.1	9.2	i	1.4	-15.7
CC1(C)CC(C(=O)Nc2nccs2)CCO1 (configuration not stated)	-0.1	13.1	i	120.9*	10.7
COCc1nc2ccccc2n1Cc1ccc(Br)cc1	1.9	20.0	i	78.8*	-10.7
CN1CCN(C(=O)/C=C/c2ccc(Cl)cc2)CC1	0.3	6.9	i	110.1*	2.5
CC(C)C#Cc1cnc2c(c1)C(=O)N([C@H](C)CO)C[C@H](C)[C@H](CN(C)C(=O)Cc1ccccn1)O2	/	/	/	29.3	2.0
CC(=O)C1=C(C)NC(SCC(N)=O)=C(C#N)C1c1ccco1 (configuration not stated)	0.1	22.8	i	11.4	-1.2
C[C@H](CO)N1C[C@H](C)[C@H](CN(C)Cc2ccc(-c3ccccc3)cc2)Oc2c(NC(=O)C3CCOCC3)cccc2C1=O	/	/	/	9.8	1.4
Cc1ccc(S(=O)(=O)N(C)C[C@@H]2Oc3ncc(C#Cc4cccc(F)c4)cc3C(=O)N([C@H](C)CO)C[C@@H]2C)cc1	/	/	/	99.9*	-3.3
N#C/C(C(=O)N1CCCCC1)=C1/N=C(NC(=O)c2ccc(F)cc2)c2ccccc21	0.7	20.8	i	86.5*	-3.4
O=C(COc1cccc2ccccc12)Nc1ccc(Cl)cc1C(=O)O	15.5*	39.1	i	-7.7	-7.4
O=C(NCC(F)(F)F)[C@@H]1[C@@H](CO)[C@@H]2Cn3c(cccc3=O)[C@@H]2N1C(=O)C1CCCC1	/	/	/	-11.8	/
COc1ccc(CN(CCCN2CCOCC2)S(=O)(=O)N(C)C)cc1OC	0.0	-0.3	i	-4.9	4.3
Cc1nn2c3ccccc3n(Cc3ccccc3)c2nc1=O	-1.4	18.3	i	118.2*	-4.1
CC(=O)Nc1ccc(NC(=O)/C=C/c2ccc3c(c2)OCO3)cc1	1.5	8.3	i	/	12.5
c1cncc(-c2nnc(SCc3nc4ccccc4[nH]3)o2)c1	-0.7	14.7	i	/	/
COc1cc2c(cc1O)C(Cc1ccc(O)cc1)[N+](C)([O-])CC2 (configuration not stated)	0.1	30.8	i	16.7	-9.8
CCCc1ccc(-c2ccc(/C=C/C(=O)O)cc2)nc1	-6.0	-21.8	i	/	/
CCSc1nnc(NC(=O)Cn2cnc3ccccc3c2=O)s1	0.0	-80.6*	i	/	4.8
CCN(CC)S(=O)(=O)c1cccc(C(=O)OCC(=O)c2ccc3c(c2)NC(=O)CO3)c1	0.0	16.8	/	6.8	/
COc1ccc(-c2cn3ccccc3n2)cc1[N+](=O)[O-]	1.1	15.4	+	/	/
CCSC1=N/C(=C\c2ccc3c(c2)OCO3)C(=O)S1	-0.4	7.6	i	97.1*	3.2
CO[C@@H]1CN(C)C(=O)c2ccc(NC(=O)NC(C)C)cc2OC[C@@H](C)N(C(=O)CC2CC2)C[C@H]1C	/	/	/	-3.0	9.6
